The nature of test [1]: compounds binding Alexa647 anti-His antibody – biochemical, small-molecule microarray, 635 nm fluorescence, artefact control for SMM control protein annotation, primary screen (AID 1128).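 Further: score merges feature fluorescence with signal-to-noise for each printed compound spot.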 The conditions noted are these: higher = more signal.
The subject of test [2] is Human papillomavirus type 1a E7 protein (residues 1-88). Nature of the test: HPV1a E7 small-molecule binders, primary screen, biochemical, small-molecule microarray, residues 1-88, 635 nm (AID 1129). The conditions noted are these: small-molecule microarray binding, fluorescence 635 nm; higher = more signal.
The target of test [3] is Focal adhesion kinase 1 (Homo sapiens) (UniProt Q05397). Nature of the test: PTK2 protein binding on printed compound slides – biochemical, small-molecule microarray, 635/667 nm fluorescence, BSA, DTT, primary screen (AID 1130).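 Further: composite of spot emission at 667 nm and signal to noise over triplicate slides.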 The conditions noted are these: 635 nm fluorescence, higher = more signal.
Test [4] concerns Fibrinogen (Alexa647-labelled). Nature of the test: Alexa647-fibrinogen binding to printed small molecules – biochemical, small-molecule microarray, 635/667 nm fluorescence, artefact control for SMM control-protein annotation, profiling panel (AID 1131).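 Further: z-score merges 667 nm fluorescence with per-spot signal-to-noise over triplicate slides.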 The following applies: fibrinogen-A647 binding fluorescence, higher = more signal.
Test [5] concerns the target Follistatin (Homo sapiens) (UniProt P19883). Description: FST protein binding to printed compounds – biochemical, small-molecule microarray, 635/667 nm fluorescence, primary screen (AID 1132). The following applies: 635 nm fluorescence, higher = more signal.
Test [6] has as its target Fibroblast growth factor 2 (Homo sapiens) (UniProt P09038). Nature of the test: basic fibroblast growth factor binding to printed compounds – biochemical, small-molecule microarray, 635/667 nm fluorescence, primary screen (AID 1133). The conditions noted are these: FGF2, fluorescence 635/667, higher = more signal.
A short description of test [7]: JC-1 mitochondrial potential readout, lung cancer cells – cell-based, A549, JC-1 fluorescence, basal, 24 h, 100 nL, profiling panel (AID 1138).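 Further: A549 lung adenocarcinoma cells under basal conditions with no added stimulus; test concentration not given here.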 The following applies: higher = more signal.
A further test has as its system Lefty1. Description: Lefty1 protein binding to printed compounds – biochemical, small-molecule microarray, 635/667 nm fluorescence, primary screen (AID 1139). The following applies: fluorescence 635/667, higher = more signal.
In test [8] the test system is wheat germ agglutinin (Triticum aestivum), Alexa647-labelled. Nature of the test: Alexa647-WGA lectin binding to printed small molecules – biochemical, small-molecule microarray, 635/667 nm fluorescence, artefact control for SMM control-protein annotation, profiling panel (AID 1140).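 Further: score merges 667 nm feature emission with signal to noise over triplicate slides.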 The conditions noted are these: WGA-A647 binding, 635 nm fluorescence, higher = more signal.

The target of test [9] is Luciferin 4-monooxygenase (Photinus pyralis) (UniProt P08659). Description: inhibition of purified Photinus pyralis luciferase – biochemical, luminescence, purified enzyme, 2006 set, primary screen (AID 1141).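 Further: cell-free assay with purified firefly luciferase at 100 ng per well in PBS; test concentration not given here.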 The conditions noted are these: purified firefly luciferase, SteadyGlo luminescence, 30 min; higher = more signal, called active from +8 up or from −8 down.
Test [10] concerns Wnt5a (protein binding on small-molecule microarray). Description: small molecules binding Wnt5a protein – biophysical, small-molecule microarray, 635/667 nm fluorescence, primary screen (AID 1142).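 Further: fluorescence read at 667 nm with signal to noise per printed feature.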 The following applies: 635 nm fluorescence, higher = more signal.
Test [11] in a line: ATP-based viability of Huh7 replicon cells – cell-based, CellTiter-Glo luminescence, basal, 48 h, cytotoxicity control for HCV replication inhibitor project, primary screen (AID 1143).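 Further: Huh7 hepatoma cells carrying a hepatitis C replication reporter with no stimulus; test concentration not given here.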 The conditions noted are these: higher = more signal, called active from +8 up or from −8 down. For orientation: Replicon systems follow genome replication, usually without infectious particles.
The nature of test [12]: Pseudomonas biofilm growth suppression – PAO1 strain, BacTiter-Glo luminescence, LB-PBS, primary screen (AID 1144). The conditions noted are these: P. aeruginosa PAO1 biofilm, 12 h, higher = more signal.
Test [13] can be described thus: basal CRE-LacZ reporter activity in PC12 – cell-based, unstimulated, primary screen (AID 1145). The conditions noted are these: no forskolin, luminescence, 4.5 h, higher = more signal, called active from +8 up or from −8 down.
A short description of test [14]: forskolin-driven CRE-LacZ activity in PC12 – cell-based, CRE-LacZ reporter, forskolin-stimulated, primary screen (AID 1146).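 Further: PC12 cells with 6xCRE LacZ reporter stimulated by forskolin 10 µM; beta-galactosidase reporter signal reflecting CREB driven transcription.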 The following applies: luminescence, 4.5 h, higher = more signal, called active from +8 up or from −8 down.
Test [15] deals with Streptavidin (Streptomyces avidinii) (UniProt P22629). Description: compounds binding control protein streptavidin – biophysical, small-molecule microarray, 635/667 nm fluorescence, artefact control for SMM compound annotation, primary screen (AID 1147).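 Further: signal reflects streptavidin binding to arrayed compounds as a control protein.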 The conditions noted are these: higher = more signal.
Test [16] in a line: probe aInhba binding on compound microarray – biochemical, small-molecule microarray, 635/667 nm fluorescence, primary screen (AID 1148).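 Further: score merges 667nm spot fluorescence with signal-to-noise for antibody binding to printed compounds.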 The conditions noted are these: higher = more signal.
For test [17], the target named is Torsin-1A (Homo sapiens) (UniProt O14656). Description: TOR1A wild-type binding on microarray – cell lysate, small-molecule microarray, lysate, 635/667 nm, primary screen (AID 1149). The following applies: COS7 hTOR1A-WT lysate, 635 nm fluorescence, higher = more signal.
Test [18] has the same target. Description: torsin A mutant lysate binding on microarrays – cell lysate, small-molecule microarray, COS7 lysate, 635/667 nm fluorescence, primary screen (AID 1150).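 Further: score pools 667 nm emission and signal to noise measuring lysate protein binding.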 The following applies: COS7 hTOR1A mutant lysate, 635 nm fluorescence, higher = more signal.
The subject of test [19] is Sonic hedgehog protein (Shh). Nature of the test: Sonic hedgehog microarray binding compounds – biochemical, small-molecule microarray, 635/667 nm fluorescence, primary screen (AID 1151).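 Further: Shh protein binding to compounds spotted on small-molecule microarray slides; score combines spot fluorescence intensity with signal-to-noise across triplicate slides.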 The conditions noted are these: 635 nm fluorescence, higher = more signal.

We go through five molecules from PubChem BioAssay.

Activity calls are given as the source filed them. Unless noted, how the calls were made is not given here.

Sequence of Streptavidin (Streptomyces avidinii) (P22629 whole entry, looked up): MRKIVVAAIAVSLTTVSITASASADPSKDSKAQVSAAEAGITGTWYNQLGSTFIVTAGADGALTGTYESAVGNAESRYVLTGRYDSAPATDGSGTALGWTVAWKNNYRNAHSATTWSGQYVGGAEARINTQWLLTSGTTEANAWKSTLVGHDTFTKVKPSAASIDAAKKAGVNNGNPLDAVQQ
Sequence of Luciferin 4-monooxygenase (Photinus pyralis) (P08659 whole entry, looked up): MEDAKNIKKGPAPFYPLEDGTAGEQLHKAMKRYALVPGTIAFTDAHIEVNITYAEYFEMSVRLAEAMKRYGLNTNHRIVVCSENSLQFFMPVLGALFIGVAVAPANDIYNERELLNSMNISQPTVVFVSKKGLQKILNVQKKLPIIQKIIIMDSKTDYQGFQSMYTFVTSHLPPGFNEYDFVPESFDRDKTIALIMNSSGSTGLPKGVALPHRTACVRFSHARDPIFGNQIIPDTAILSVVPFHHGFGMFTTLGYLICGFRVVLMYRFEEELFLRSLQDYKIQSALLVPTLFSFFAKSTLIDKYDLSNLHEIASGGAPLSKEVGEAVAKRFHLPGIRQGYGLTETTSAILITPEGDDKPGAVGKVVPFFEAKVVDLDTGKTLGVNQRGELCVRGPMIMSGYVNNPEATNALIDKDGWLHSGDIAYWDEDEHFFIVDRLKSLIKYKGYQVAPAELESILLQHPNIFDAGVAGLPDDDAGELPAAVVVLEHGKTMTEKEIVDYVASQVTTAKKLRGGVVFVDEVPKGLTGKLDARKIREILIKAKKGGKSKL
Sequence of Torsin-1A (Homo sapiens) (O14656 whole entry, looked up): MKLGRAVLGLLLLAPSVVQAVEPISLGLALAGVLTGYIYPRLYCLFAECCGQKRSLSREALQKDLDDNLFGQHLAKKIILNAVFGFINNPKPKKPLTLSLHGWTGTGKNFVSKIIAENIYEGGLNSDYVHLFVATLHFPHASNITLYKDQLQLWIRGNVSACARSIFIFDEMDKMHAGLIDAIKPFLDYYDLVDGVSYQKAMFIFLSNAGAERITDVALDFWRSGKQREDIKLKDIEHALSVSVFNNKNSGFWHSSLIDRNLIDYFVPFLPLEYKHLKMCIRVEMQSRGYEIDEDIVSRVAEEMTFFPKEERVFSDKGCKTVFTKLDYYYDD
Sequence of Follistatin (Homo sapiens) (P19883 whole entry, looked up): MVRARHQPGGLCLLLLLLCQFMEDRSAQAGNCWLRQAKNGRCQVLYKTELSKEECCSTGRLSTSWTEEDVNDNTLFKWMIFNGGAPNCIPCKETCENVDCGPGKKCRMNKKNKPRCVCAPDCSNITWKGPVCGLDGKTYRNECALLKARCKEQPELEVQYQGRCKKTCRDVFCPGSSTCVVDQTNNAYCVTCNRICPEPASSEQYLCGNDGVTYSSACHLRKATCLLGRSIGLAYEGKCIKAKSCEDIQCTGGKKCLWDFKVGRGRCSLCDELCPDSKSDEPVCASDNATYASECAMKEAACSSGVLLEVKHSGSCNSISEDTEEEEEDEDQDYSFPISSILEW
Sequence of Fibroblast growth factor 2 (Homo sapiens) (P09038 whole entry, looked up): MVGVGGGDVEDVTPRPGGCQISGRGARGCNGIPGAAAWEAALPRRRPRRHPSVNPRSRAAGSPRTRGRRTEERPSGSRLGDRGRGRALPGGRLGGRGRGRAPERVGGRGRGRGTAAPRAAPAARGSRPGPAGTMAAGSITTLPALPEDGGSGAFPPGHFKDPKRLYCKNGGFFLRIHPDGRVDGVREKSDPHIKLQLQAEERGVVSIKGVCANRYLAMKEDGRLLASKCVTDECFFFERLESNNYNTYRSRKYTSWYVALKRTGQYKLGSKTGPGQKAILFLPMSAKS
Sequence of Focal adhesion kinase 1 (Homo sapiens) (Q05397 whole entry, looked up): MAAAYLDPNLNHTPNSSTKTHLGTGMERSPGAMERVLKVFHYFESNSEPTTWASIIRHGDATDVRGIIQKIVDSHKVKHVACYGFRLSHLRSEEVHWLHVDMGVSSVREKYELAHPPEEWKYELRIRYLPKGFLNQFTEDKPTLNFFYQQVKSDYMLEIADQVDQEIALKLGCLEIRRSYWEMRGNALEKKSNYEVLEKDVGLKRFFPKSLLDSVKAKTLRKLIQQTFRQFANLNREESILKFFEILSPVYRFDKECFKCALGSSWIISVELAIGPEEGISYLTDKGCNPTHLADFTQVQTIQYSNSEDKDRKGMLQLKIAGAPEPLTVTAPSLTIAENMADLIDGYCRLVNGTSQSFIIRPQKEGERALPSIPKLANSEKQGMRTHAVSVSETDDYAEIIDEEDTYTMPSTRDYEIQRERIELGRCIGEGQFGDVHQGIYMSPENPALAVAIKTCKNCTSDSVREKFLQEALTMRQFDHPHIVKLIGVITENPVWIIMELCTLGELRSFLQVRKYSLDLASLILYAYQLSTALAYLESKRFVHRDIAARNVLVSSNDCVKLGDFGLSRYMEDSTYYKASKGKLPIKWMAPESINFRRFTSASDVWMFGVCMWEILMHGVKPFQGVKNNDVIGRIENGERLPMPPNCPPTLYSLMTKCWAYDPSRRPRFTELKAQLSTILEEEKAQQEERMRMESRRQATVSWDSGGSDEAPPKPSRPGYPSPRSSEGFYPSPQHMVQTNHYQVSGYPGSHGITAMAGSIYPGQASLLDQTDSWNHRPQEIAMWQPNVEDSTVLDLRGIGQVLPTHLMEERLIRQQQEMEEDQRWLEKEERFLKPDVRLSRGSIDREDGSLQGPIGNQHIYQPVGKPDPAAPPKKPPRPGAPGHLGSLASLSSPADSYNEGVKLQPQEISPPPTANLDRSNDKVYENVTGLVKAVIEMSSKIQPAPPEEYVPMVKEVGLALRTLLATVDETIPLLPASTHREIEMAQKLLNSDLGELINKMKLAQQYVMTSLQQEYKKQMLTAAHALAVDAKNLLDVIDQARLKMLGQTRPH

For the molecule `COC(=O)[C@@]1(Cc2ccc(OC)cc2)[C@H]2c3cc(C(=O)N(C)C)n(CCc4ccc(OC)c(Br)c4)c3C[C@H]2CN1C(=O)c1ccccc1`, the composite z-score in test [1] was 2.28; in [2], 1.23; in test [3], 2.29; in test [4], 0.891; in [5], 0.85; in [6] it was -0.763. The composite z-score in the test on Lefty1 was -0.545; in test [8] it was 1.37; in [10], 0.839; in [15], 1.95; in [16], 0.993; in the test with Torsin-1A (Homo sapiens) [17], -0.242. Also, the composite z-score in the test with Torsin-1A (Homo sapiens) [18] came out at 0.733; in test [19], 0.116. For the same molecule, the z-score was 0.37 in test [7]; 0.253 (inactive) in [9]; -3.88 (inactive) in test [11]; 0.28 (inactive) in [12]; 0.39 (inactive) in test [13]; 0.0318 (inactive) in [14].
With `CO[C@H]1O[C@H](CO)[C@@H](OC(=O)Nc2ccc3c(c2)OCO3)[C@H](OC(=O)Nc2ccccc2)[C@@H]1OC(=O)Nc1ccccc1`, the composite z-score was 1.79 in test [1]; 1.22 in [2]; 1.02 in test [3]; 0.968 in test [4]; 1.41 in [5]; 1.83 in test [6]. In addition, the composite z-score with Lefty1 came out at 0.823; in test [8] it was 0.497; in test [10], 0.743; in test [15], 0.327; in test [16], 0.0398; with Torsin-1A (Homo sapiens) [17], 0.491. The composite z-score with Torsin-1A (Homo sapiens) [18] is 1.09; in [19], 1.12. Moreover, the z-score in test [7] was 0.187; in [9], -0.899 (inactive); in test [11] it was -3.5 (inactive); in test [12], -0.22 (inactive); in test [13], 0.605 (inactive); in [14], -1.49 (inactive).
In the case of `C=CC[C@]1(C(=O)N2CCCCC2)N=C(c2ccc(OCCCO)cc2)O[C@H]1c1ccccc1N=[N+]=[N-]`, the composite z-score in test [1] was determined as 2.94; in test [2], 1.26; in [3] it was 0.426; in [4], 1.01; in test [5], 1.4; in [6] it was 1.55. Further, the composite z-score in the test with Lefty1 was 1.48; in test [8], 1.37; in [10] it was 0.824; in test [15] it was 1.87; in test [16] it was 0.0355; with Torsin-1A (Homo sapiens) [17] it was 1.02. In addition, the composite z-score was found to be 1.06 with Torsin-1A (Homo sapiens) [18] and 0.377 in test [19]. For the same molecule, the z-score was -0.591 in test [7]; -10 (active) in test [9]; -3.21 (inactive) in [11]; -0.903 (inactive) in [12]; -0.174 (inactive) in [13]; -1.18 (inactive) in test [14].
On to `CCC#CCN(Cc1ccccc1Br)[C@H](/C=C/c1ccccc1)[C@@H](O)Cc1ccccc1`, for which the composite z-score in test [1] is 0.017; in test [2] it was -0.518; in test [3], -0.0168; in [4], -0.58; in [5] it was -0.886; in test [6], -1.48. Further, the composite z-score in the test with Lefty1 was -0.978; in [8], -0.518; in test [10], -0.659; in test [15] it was -0.312; in test [16] it was -0.179; with Torsin-1A (Homo sapiens) [17] it was -0.586. For the same molecule, the values for the composite z-score (with Torsin-1A (Homo sapiens) [18]; in test [19]) were -0.542 and -1.18, respectively. The z-score in [7] was -0.565; in test [9], -0.686 (inactive); in test [11] it was -1.45 (inactive); in [12], 0.282 (inactive); in test [13], 2.94 (inactive); in [14], 0.272 (inactive).
Turning to `C#C[C@H](O[Si](C#Cc1ccccc1)(C(C)C)C(C)C)c1ccccc1`, the composite z-score in test [1] is 0.126; in test [2], -0.581; in test [3] it was -0.515; in test [4], -0.664; in test [5], -0.89; in [6] it was -0.487. The composite z-score with Lefty1 is -0.126; in test [8], -0.242; in test [10] it was -0.0449; in test [15] it was -0.636; in test [16], -0.242; with Torsin-1A (Homo sapiens) [17] it was -0.234. Further, the results for the composite z-score (with Torsin-1A (Homo sapiens) [18]; in test [19]) were -0.543 and -0.154, respectively. The z-score was -1.47 in test [7]; 0.645 (inactive) in test [9]; -1.33 (inactive) in test [11]; -0.368 (inactive) in test [12]; -0.258 (inactive) in test [13]; 6.27 (inactive) in test [14].
